Test results as given in PubChem BioAssay (Tox21).
Where “and” joins values, the source holds several entries; their conditions need not be identical. Equal values may be shown once. Calls of active or inactive are those of the source. A call without a number means that no potency is given here. Unless noted, calls come from the whole dose curve; as a rule, active = well fitted curve in the direction sought with a large enough effect in the repeat runs; inconclusive = weak or mixed curves; inactive = no such curve, though single readings can be large; an effect the other way counts as inactive or inconclusive.

Assays:
[1] = qHTS assay to identify small molecule antagonists of the glucocorticoid receptor (GR) signaling pathway - cell viability counter screen (AID 720693); note: nearly all actives have a fitted effect of over 55% in size
[2] = qHTS assay for identifying genotoxic compounds that show differential cytotoxicity against isogenic chicken DT40 cell lines with known DNA damage response pathways - wild type cell line (AID 743012); note: nearly all actives have a fitted effect of over 60% in size; note: potency is the fitted concentration of half-maximal effect
How it was run: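 Endpoint: CellTiter-Glo luminescence, 30 min RT. Cells: wild type DT40, 300/well. Exposure: compounds in DMSO, 40 h, 37 C/5% CO2, after ~0.5 h pre-incubation.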

[3] = qHTS assay for identifying genotoxic compounds that show differential cytotoxicity against isogenic chicken DT40 cell lines with known DNA damage response pathways - Rev3 mutant cell line (AID 743014); note: nearly all actives have a fitted effect of over 55% in size; note: potency is the fitted concentration of half-maximal effect
[4] = qHTS assay for identifying genotoxic compounds that show differential cytotoxicity against isogenic chicken DT40 cell lines with known DNA damage response pathways - Rad54/Ku70 mutant cell line (AID 743015); note: nearly all actives have a fitted effect of over 60% in size; note: potency is the fitted concentration of half-maximal effect
[5] = qHTS assay to identify small molecule antagonists of the androgen receptor (AR) signaling pathway - cell viability counter screen (AID 743033; note: nearly all actives have a fitted effect of over 45% in size; note: potency is the fitted concentration of half-maximal effect)
[6] = qHTS assay to identify small molecule antagonists of the thyroid receptor (TR) signaling pathway - cell viability counter screen (AID 743064); note: nearly all actives have a fitted effect of over 50% in size; note: potency is the fitted concentration of half-maximal effect
How it was run: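 Plate GH3.TRE-Luc cells; incubate 4 h at 37 °C; add compound, then T3 to 1 nM final; incubate 23.5 h; add CellTiter-Fluor; incubate 30 min at 37 °C, 5% CO2; read fluorescence.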

[7] = tested on: thyroid hormone receptor (rat, GH3 cells); experiment: qHTS assay to identify small molecule agonists of the thyroid receptor (TR) signaling pathway (AID 743066; calls by dose curve)
[8] = target: Estrogen receptor (Homo sapiens) (UniProt P03372); experiment: qHTS assay to identify small molecule antagonists of the estrogen receptor alpha (ER-alpha) signaling pathway (AID 743069; active = well fitted curve in the direction sought with a large enough effect in the signal ratio in the repeat runs, not every such curve was filed as active; inconclusive = weak or mixed curves, or effect the other way; inactive = no such curve, though single readings can be large or run the other way; the % refers to the signal ratio; note: potency is the fitted concentration of half-maximal effect)
Sequence of Estrogen receptor (Homo sapiens) (P03372 whole entry, looked up): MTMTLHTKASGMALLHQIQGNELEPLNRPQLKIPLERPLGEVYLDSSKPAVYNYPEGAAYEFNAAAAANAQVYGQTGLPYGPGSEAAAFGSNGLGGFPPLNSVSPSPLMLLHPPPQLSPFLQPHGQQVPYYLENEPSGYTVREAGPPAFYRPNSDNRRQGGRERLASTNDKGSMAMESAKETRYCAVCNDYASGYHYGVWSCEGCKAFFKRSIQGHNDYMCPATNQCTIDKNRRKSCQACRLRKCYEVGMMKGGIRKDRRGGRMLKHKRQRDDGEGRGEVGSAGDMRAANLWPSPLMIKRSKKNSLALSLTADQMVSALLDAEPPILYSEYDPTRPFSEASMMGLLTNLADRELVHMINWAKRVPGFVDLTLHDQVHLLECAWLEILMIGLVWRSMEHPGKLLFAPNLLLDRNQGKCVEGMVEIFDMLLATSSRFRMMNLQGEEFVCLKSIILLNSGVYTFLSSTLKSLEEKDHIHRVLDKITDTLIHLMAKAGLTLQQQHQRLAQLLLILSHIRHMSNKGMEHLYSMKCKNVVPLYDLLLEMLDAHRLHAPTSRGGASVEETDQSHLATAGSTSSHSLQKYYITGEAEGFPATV
How it was run: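 Fluorescence intensity from a beta-lactamase FRET substrate served as the read-out. Cells: HEK293 with stably integrated ER-alpha-UAS-bla reporter. Agonist 17beta-estradiol was co-added with compounds; incubation 18 hr at 37C, substrate 2 hr at room temperature.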

[9] = qHTS assay to identify small molecule antagonists of the estrogen receptor alpha (ER-alpha) signaling pathway - cell viability counter screen (AID 743074; calls by dose curve; note: nearly all actives have a fitted effect of over 45% in size)
[10] = target: Estrogen receptor (Homo sapiens) (UniProt P03372); experiment: qHTS assay to identify small molecule agonists of the estrogen receptor alpha (ER-alpha) signaling pathway (AID 743075; calls by dose curve; note: potency is the fitted concentration of half-maximal effect)
[11] = target: Estrogen receptor (Homo sapiens) (UniProt P03372); experiment: qHTS assay to identify small molecule agonists of the estrogen receptor alpha (ER-alpha) signaling pathway using the BG1 cell line (AID 743079); note: nearly all actives have a fitted effect of over 20% in size; note: potency is the fitted concentration of half-maximal effect
[12] = qHTS assay to identify small molecule antagonists of the estrogen receptor alpha (ER-alpha) signaling pathway using the BG1 cell line (AID 743080; calls by dose curve; note: series mostly up to about 70 µM; nearly all actives have a fitted effect of over 25% in size)
How it was run: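 Antagonist mode: compounds in DMSO were pinned onto BG1-Luc-4E2 cells alongside 17beta-estradiol agonist, incubated 21.5 h, and ERE-driven luciferase measured with ONE-Glo. Cytotoxicity was multiplexed using CellTiter-Fluor fluorescence.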

[13] = qHTS assay to identify small molecule antagonists of the estrogen receptor alpha (ER-alpha) signaling pathway using the BG1 cell line - cell viability counter screen (AID 743081);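 note: compound given together with 17beta-estradiol as the ER stimulus; series mostly up to about 70 µM; nearly all actives have a fitted effect of over 45% in size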
[14] = target: Androgen receptor (Homo sapiens) (UniProt P10275); experiment: qHTS assay to identify small molecule antagonists of the androgen receptor (AR) signaling pathway (AID 743035; active = well fitted inhibition curve with a large enough effect in the signal ratio in the repeat runs, not every such curve was filed as active; inconclusive = weak or mixed curves, or effect the other way; inactive = no such curve, though single readings can be large or run the other way; the % refers to the signal ratio; note: potency is the fitted concentration of half-maximal effect)
Sequence of Androgen receptor (Homo sapiens) (P10275 whole entry, looked up): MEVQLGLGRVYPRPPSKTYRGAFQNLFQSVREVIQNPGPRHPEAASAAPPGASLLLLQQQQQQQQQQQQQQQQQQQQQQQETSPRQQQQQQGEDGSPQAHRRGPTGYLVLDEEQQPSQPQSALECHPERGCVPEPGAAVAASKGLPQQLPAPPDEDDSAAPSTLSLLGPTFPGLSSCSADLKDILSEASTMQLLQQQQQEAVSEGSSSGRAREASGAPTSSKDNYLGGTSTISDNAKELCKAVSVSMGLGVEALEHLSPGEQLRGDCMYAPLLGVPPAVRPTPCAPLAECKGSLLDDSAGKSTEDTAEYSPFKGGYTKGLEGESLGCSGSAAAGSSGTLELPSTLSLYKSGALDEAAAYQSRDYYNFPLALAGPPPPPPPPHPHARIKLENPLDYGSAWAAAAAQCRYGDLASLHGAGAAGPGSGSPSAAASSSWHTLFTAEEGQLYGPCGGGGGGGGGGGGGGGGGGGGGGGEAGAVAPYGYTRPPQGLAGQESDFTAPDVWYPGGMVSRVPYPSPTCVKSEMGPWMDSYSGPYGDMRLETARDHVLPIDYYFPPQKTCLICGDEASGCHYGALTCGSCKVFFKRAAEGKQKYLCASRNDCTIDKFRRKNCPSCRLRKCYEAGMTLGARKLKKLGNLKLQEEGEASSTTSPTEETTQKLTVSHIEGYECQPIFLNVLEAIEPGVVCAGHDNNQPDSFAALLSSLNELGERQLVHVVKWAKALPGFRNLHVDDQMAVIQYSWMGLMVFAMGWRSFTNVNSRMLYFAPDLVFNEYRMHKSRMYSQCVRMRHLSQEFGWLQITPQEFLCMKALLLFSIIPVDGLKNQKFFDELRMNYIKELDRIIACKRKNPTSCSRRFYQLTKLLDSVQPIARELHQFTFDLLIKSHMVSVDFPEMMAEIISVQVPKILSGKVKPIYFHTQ
How it was run: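 R1881 agonist challenge of a HEK293 UAS-beta-lactamase AR reporter line in the presence of compound (16 h, 37C); signal taken as FRET fluorescence after 2 h with LiveBLAzer B/G substrate at room temperature.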

[15] = target: Androgen receptor (Homo sapiens) (UniProt P10275); experiment: qHTS assay to identify small molecule agonists of the androgen receptor (AR) signaling pathway (AID 743036; active = well fitted activation curve with a large enough effect in the signal ratio in the repeat runs, with a control signal flat, not every such curve was filed as active; inconclusive = weak or mixed curves, or effect the other way; inactive = no such curve, though single readings can be large or run the other way; the % refers to the signal ratio)
How it was run: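 Reporter line: GeneBLAzer AR-UAS-bla-GripTite (HEK293). Steps: plate cells, 4 h rest, add compounds, 16 h at 37C, add LiveBLAzer B/G substrate, 2 h at RT, read fluorescence.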

[16] = target: Androgen receptor (Homo sapiens) (UniProt P10275); experiment: qHTS assay to identify small molecule agonists of the androgen receptor (AR) signaling pathway using the MDA cell line (AID 743040; note: nearly all actives have a fitted effect of over 20% in size)
How it was run: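 Stable MMTV-luciferase reporter in MDA-kb2 cells; note the promoter carries GR as well as AR response elements. 16 h compound treatment, 37C, 0% CO2; ONE-Glo luminescence endpoint.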

[17] = qHTS assay to identify small molecule antagonists of the androgen receptor (AR) signaling pathway using the MDA cell line - cell viability counter screen (AID 743041; note: nearly all actives have a fitted effect of over 45% in size)
How it was run: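 Using the breast carcinoma line MDA-kb2 AR-luc, test chemicals were co-incubated with R1881 for 16 h; CellTiter-Fluor reagent, added at 15.5 h, provided a fluorescence measure of live cells.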

[18] = target: Androgen receptor (Homo sapiens) (UniProt P10275); experiment: qHTS assay to identify small molecule antagonists of the androgen receptor (AR) signaling pathway using the MDA cell line (AID 743042; note: nearly all actives have a fitted effect of over 55% in size; note: potency is the fitted concentration of half-maximal effect)
How it was run: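 Antagonist mode: compounds plus R1881 agonist added to MDA-kb2 AR-luc cells, incubated 16 h at 37C. Luciferase reporter luminescence quantified, with multiplexed CellTiter-Fluor readout for cell viability.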

Aromatase (Homo sapiens) = Aromatase (Homo sapiens) (UniProt P11511); experiment: qHTS assay to identify aromatase inhibitors (AID 743083); note: nearly all actives have a fitted effect of over 55% in size; note: potency is the fitted concentration of half-maximal effect
Sequence of Aromatase (Homo sapiens) (P11511 whole entry, looked up): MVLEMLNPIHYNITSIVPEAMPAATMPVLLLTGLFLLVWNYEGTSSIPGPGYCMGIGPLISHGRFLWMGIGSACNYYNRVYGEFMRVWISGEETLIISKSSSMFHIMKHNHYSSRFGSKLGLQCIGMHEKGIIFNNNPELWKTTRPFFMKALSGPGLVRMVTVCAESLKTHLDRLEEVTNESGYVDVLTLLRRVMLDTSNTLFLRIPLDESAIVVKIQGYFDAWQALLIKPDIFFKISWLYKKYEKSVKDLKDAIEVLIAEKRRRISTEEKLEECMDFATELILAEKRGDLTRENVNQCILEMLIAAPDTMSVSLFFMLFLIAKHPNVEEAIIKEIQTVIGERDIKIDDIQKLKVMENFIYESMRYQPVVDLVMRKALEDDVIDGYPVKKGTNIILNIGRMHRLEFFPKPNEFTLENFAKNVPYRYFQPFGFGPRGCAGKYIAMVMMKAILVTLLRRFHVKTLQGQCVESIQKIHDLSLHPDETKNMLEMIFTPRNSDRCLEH

[19] = qHTS assay to identify small molecule antagonists of the thyroid receptor (TR) signaling pathway (AID 743065); note: nearly all actives have a fitted effect of over 55% in size; note: potency is the fitted concentration of half-maximal effect
How it was run: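 Antagonism measured as loss of luciferase signal in GH3 cells stably carrying a TRE-luciferase reporter, co-treated with compound and T3 (1 nM final) for 23.5 h at 37 C. Viability was read in the same well by CellTiter-Fluor.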

SMILES	Potency [1]	Potency [2]	Potency [3]	Potency [4]	Potency [5]	Potency [6]	Potency [7]	Potency [8]	Potency [9]	Potency [10]	Potency [11]	Potency [12]	Potency [13]	Potency [14]	outcome [15]	Potency [16]	Potency [17]	Potency [18]	Potency (Aromatase (Homo sapiens))	Potency [19]
COc1c(C(C)(C)C)cc([N+](=O)[O-])c(C)c1[N+](=O)[O-]	inactive	inactive	inactive	inactive	inactive	inactive	inactive	inactive	inactive	48.6 µM [activator] (active)	inactive	inactive	inactive							
CCOP(=O)(OCC)Oc1ccc([N+](=O)[O-])cc1	inactive	inactive	inactive	inactive	inactive	inactive	inactive		inactive				inactive							
COP(=O)(OC)O/C(=C/Cl)c1cc(Cl)c(Cl)cc1Cl	inactive	64.6 µM (active)	28.8 µM (active)	64.6 µM (active)			inactive	16.4 µM [inconclusive] (active)					inactive	18.4 µM (active)	inactive	inactive	inactive	72.4 µM (active)	40.7 µM (active)	
COC(C)(C)CCC[C@H](C)C/C=C/C(C)=C/C(=O)OC(C)C	inactive	21.7 µM (active)	24.3 µM (active)	19.3 µM (active)			inactive		inactive				inactive		inactive	inactive			inactive	61.1 µM (active)
CNP(=O)(OC)Oc1ccc(C(C)(C)C)cc1Cl (stereo not drawn)	inactive	13.7 µM (active)	19.3 µM (active)	21.7 µM (active)		inactive	inactive		inactive	inactive	inactive	inactive	inactive						inactive	inactive
C/C=C/C=O	inactive	inactive	inactive	inactive	inactive	inactive	inactive		inactive				inactive						inactive	
CN1C[C@H](CNC(=O)OCc2ccccc2)C[C@@H]2c3cccc4c3c(cn4C)C[C@H]21	inactive	5.96 µM (active)	8.41 µM (active)	8.41 µM (active)		9.44 µM (active)			inactive	inactive		inactive								10.6 µM (active)
c1ccc(C2CC2)c(OCC2=NCCN2)c1	inactive	inactive		inactive	inactive	inactive	inactive	inactive	inactive	inactive	inactive	inactive		inactive	inactive	inactive	inactive	inactive	inactive	inactive
CC(=O)CCC(C)=O	inactive		inactive	inactive	inactive	inactive	inactive	inactive	inactive	inactive	inactive	inactive	inactive				inactive		inactive	inactive
Cc1ccccc1C(=O)Nc1cccc(OC(C)C)c1	inactive		30.6 µM (active)	48.6 µM (active)	inactive	inactive	inactive	inactive	inactive	inactive	inactive	inactive	inactive			inactive		inactive	inactive	
O=[N+]([O-])C(Br)(CO)CO	inactive		18.8 µM (active) and 7.7 µM (active)	26.6 µM (active) and 12.2 µM (active)	inactive	23.7 µM (active) and 21.7 µM (active)	inactive	inactive	inactive	inactive	inactive	inactive	inactive		inactive	inactive	inactive	inactive	inactive	23.7 µM (active) and 24.3 µM (active)
CCCCNP(N)(N)=S	inactive		inactive	inactive	inactive	inactive	inactive	inactive	inactive	inactive		inactive	inactive				inactive		inactive	inactive
CCOC(=O)COc1cc(-c2nn(C)c(OC(F)F)c2Cl)c(F)cc1Cl	inactive		inactive	43.3 µM (active)	inactive	inactive	inactive		inactive							inactive	inactive	inactive	inactive	
CC(=O)[C@H]1CC[C@H]2[C@@H]3CC[C@H]4C[C@](C)(O)CC[C@]4(C)[C@H]3CC[C@]12C	inactive	inactive		inactive	inactive	inactive	inactive	inactive	inactive	inactive	inactive	inactive	inactive				inactive		inactive	inactive
NCCCNCCCN	inactive		55.3 µM (active)	62.1 µM (active)	49.7 µM (active)	62.1 µM (active)							inactive			inactive		inactive	62.1 µM (active)	
COP(=S)(OC)Oc1cc(Cl)c(I)cc1Cl	inactive		inactive	inactive	inactive	inactive	inactive		inactive				inactive			inactive	inactive	inactive	inactive	
CCCCCCCCCC(=O)O[C@H]1CC[C@H]2[C@@H]3CCC4=CC(=O)CC[C@@H]4[C@H]3CC[C@]12C	inactive	inactive		inactive	inactive	inactive	inactive			0.848 µM [inconclusive] (active)	0.188 µM (active)	inactive	inactive				inactive		inactive	inactive
Nc1ccc([N+](=O)[O-])cc1[N+](=O)[O-]	inactive		53.1 µM (active)	66.8 µM (active)	inactive		inactive	inactive	inactive	inactive	inactive	inactive				inactive		inactive	inactive	
Cn1cc[n+](C)c1 (tested in a mixture with another compound)	inactive		inactive	inactive	inactive	inactive	inactive	inactive	inactive	inactive	inactive	inactive	inactive				inactive		inactive	inactive
Nc1nc(=S)[nH][nH]1	inactive	inactive	48.6 µM (active)		inactive	inactive	inactive	inactive	inactive	inactive	inactive	inactive	inactive				inactive		inactive	
C=CCOC(C)=O	inactive		inactive	inactive	inactive	inactive	inactive	inactive	inactive	inactive	inactive	inactive	inactive	inactive	inactive	inactive	inactive	inactive	inactive	inactive
OCCCBr	inactive		inactive	inactive	inactive	54.5 µM (active)	inactive	inactive		inactive	inactive	inactive					inactive		inactive	61.1 µM (active)
CC(C)O.CC(C)O.OCCN(CCO)CCO.OCCN(CCO)CCO.[Ti]	inactive		inactive	inactive	inactive	inactive	inactive		inactive				inactive				inactive			inactive
CCOS(C)(=O)=O	inactive	inactive		inactive	inactive	inactive	inactive		inactive				inactive				inactive		inactive	inactive
